Binding signal data for 15 sequences are collected here from publication PMC11006913.

What all share (assay): PBM; 200 nM protein, PBS
Conditions in all cases: dsDNA, one strand shown

Experiment [1] concerns the target HOXB9 (Homo sapiens, UniProt P17482 171-250).
For experiment [2], the target named is HOXB9 (Homo sapiens, UniProt P17482 171-250, R186Q).
Experiment [3] concerns the target HESX1 (Homo sapiens, UniProt Q9UBX0 95-180, R165K).
For experiment [4], the target named is HESX1 (Homo sapiens, UniProt Q9UBX0 95-180).
Chain of HESX1 (Homo sapiens, UniProt Q9UBX0 95-180) (Q9UBX0 95-180): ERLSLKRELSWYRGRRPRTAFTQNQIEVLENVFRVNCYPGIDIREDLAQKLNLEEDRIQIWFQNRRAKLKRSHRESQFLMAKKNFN
Experiment [5] addresses HESX1 (Homo sapiens, UniProt Q9UBX0 95-180, F115L).
For experiment [6], the target named is SHOX (Homo sapiens, UniProt O15266 103-189).
Chain of SHOX (Homo sapiens, UniProt O15266 103-189) (O15266 103-189): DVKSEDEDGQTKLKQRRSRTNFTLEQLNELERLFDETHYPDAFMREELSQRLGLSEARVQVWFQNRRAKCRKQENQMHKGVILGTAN
Experiment [7] has as its target HOXA2 (Homo sapiens, UniProt O43364 129-215, R185T).
The target of experiment [8] is MSX2 (Homo sapiens, UniProt P35548 130-214, R199I).
Chain of MSX2 (Homo sapiens, UniProt P35548 130-214, R199I) (P35548 130-214 R199I): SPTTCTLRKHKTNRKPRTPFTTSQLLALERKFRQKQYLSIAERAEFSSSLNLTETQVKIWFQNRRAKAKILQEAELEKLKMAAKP
The target in experiment [9] is SHOX (Homo sapiens, UniProt O15266 103-189, R173C).
Chain of SHOX (Homo sapiens, UniProt O15266 103-189, R173C) (O15266 103-189 R173C): as the sequence (O15266 103-189) above, with R71C counted along it
Experiment [10] addresses HOXA2 (Homo sapiens, UniProt O43364 129-215, R185K).
Experiment [11] has as its target MSX2 (Homo sapiens, UniProt P35548 130-214).
The target of experiment [12] is PROP1 (Homo sapiens, UniProt O75360 56-141).
Chain of PROP1 (Homo sapiens, UniProt O75360 56-141) (O75360 56-141): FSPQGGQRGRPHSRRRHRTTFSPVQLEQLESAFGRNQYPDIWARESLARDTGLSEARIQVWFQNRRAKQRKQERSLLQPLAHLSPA
For experiment [13], the target named is PROP1 (Homo sapiens, UniProt O75360 56-141, R99H).
Chain of PROP1 (Homo sapiens, UniProt O75360 56-141, R99H) (O75360 56-141 R99H): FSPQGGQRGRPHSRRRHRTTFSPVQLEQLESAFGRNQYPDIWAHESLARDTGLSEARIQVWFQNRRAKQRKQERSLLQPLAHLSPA
The target in experiment [14] is VAX1 (Homo sapiens, UniProt Q5SQQ9 86-172).
Chain of VAX1 (Homo sapiens, UniProt Q5SQQ9 86-172) (Q5SQQ9 86-172): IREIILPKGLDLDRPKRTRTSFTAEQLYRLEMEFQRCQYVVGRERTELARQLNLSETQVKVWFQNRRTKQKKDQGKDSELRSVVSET
For experiment [15], the target named is PROP1 (Homo sapiens, UniProt O75360 56-141, F88S).
Chain of PROP1 (Homo sapiens, UniProt O75360 56-141, F88S) (O75360 56-141 F88S): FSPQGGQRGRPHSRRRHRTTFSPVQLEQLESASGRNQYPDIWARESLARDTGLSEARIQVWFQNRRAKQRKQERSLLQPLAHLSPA
The target in experiment [16] is MSX2 (Homo sapiens, UniProt P35548 130-214, F161Y).
Chain of MSX2 (Homo sapiens, UniProt P35548 130-214, F161Y) (P35548 130-214 F161Y): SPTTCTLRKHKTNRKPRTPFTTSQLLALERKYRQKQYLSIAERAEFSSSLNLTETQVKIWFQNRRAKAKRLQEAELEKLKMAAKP
For experiment [17], the target named is HOXA2 (Homo sapiens, UniProt O43364 129-215, Y150S).
Chain of HOXA2 (Homo sapiens, UniProt O43364 129-215, Y150S) (O43364 129-215 Y150S): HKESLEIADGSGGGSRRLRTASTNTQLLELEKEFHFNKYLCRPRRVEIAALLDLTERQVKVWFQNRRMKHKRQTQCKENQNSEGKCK
Experiment [18] has as its target HOXA2 (Homo sapiens, UniProt O43364 129-215).
The target of experiment [19] is VAX1 (Homo sapiens, UniProt Q5SQQ9 86-172, K157R).
Chain of VAX1 (Homo sapiens, UniProt Q5SQQ9 86-172, K157R) (Q5SQQ9 86-172 K157R): as the sequence (Q5SQQ9 86-172) above, with K72R counted along it
A further experiment deals with HOXB6 (Homo sapiens, UniProt P17509 132-218).
Chain of HOXB6 (P17509 132-218): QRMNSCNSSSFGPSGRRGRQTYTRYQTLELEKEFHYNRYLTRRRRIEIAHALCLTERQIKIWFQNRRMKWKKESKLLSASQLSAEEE

Chain of MSX2 (Homo sapiens, UniProt P35548 130-214) (P35548 130-214): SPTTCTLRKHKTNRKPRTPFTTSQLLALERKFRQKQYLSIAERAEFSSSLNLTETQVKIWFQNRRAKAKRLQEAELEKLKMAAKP
Chain of HOXA2 (Homo sapiens, UniProt O43364 129-215, R185K) (O43364 129-215 R185K): as the sequence (O43364 129-215 Y150S) above, with S22Y, R57K counted along it
Chain of HOXA2 (Homo sapiens, UniProt O43364 129-215) (O43364 129-215): as the sequence (O43364 129-215 Y150S) above, with S22Y counted along it
Chain of HOXB9 (Homo sapiens, UniProt P17482 171-250) (P17482 171-250): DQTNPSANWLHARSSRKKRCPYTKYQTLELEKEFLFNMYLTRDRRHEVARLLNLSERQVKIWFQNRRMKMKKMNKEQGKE
Chain of HOXB9 (Homo sapiens, UniProt P17482 171-250, R186Q) (P17482 171-250 R186Q): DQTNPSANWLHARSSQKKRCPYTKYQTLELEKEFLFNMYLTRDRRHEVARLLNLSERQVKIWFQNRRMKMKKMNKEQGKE
Chain of HOXA2 (Homo sapiens, UniProt O43364 129-215, R185T) (O43364 129-215 R185T): as the sequence (O43364 129-215 Y150S) above, with S22Y, R57T counted along it
Chain of HESX1 (Homo sapiens, UniProt Q9UBX0 95-180, F115L) (Q9UBX0 95-180 F115L): as the sequence (Q9UBX0 95-180) above, with F21L counted along it
Chain of HESX1 (Homo sapiens, UniProt Q9UBX0 95-180, R165K) (Q9UBX0 95-180 R165K): as the sequence (Q9UBX0 95-180) above, with R71K counted along it

Turning to CACTTATA, the binding signal is 10.4 upbm affinity estimate (log intensity, higher = more binding, comparable within an allelic series) with HOXB9 [1] and 10.2 upbm affinity estimate (log intensity, higher = more binding, comparable within an allelic series) in the experiment with HOXB9 [2].

In the case of CCAGCGCG, the binding signal with HESX1 [3] was 6.43 upbm affinity estimate (log intensity, higher = more binding, comparable within an allelic series); in the experiment with HESX1 [4] it was 6.41 upbm affinity estimate (log intensity, higher = more binding, comparable within an allelic series); with HESX1 [5], 6.43 upbm affinity estimate (log intensity, higher = more binding, comparable within an allelic series).

For CTAATTGC, the binding signal in the experiment with HESX1 [3] is 12.3 upbm affinity estimate (log intensity, higher = more binding, comparable within an allelic series); with SHOX [6], 11.8 upbm affinity estimate (log intensity, higher = more binding, comparable within an allelic series); in the experiment with HESX1 [4], 12.5 upbm affinity estimate (log intensity, higher = more binding, comparable within an allelic series); with HOXA2 [7], 13.1 upbm affinity estimate (log intensity, higher = more binding, comparable within an allelic series); in the experiment with MSX2 [8], 13 upbm affinity estimate (log intensity, higher = more binding, comparable within an allelic series); in the experiment with SHOX [9] it was 9.34 upbm affinity estimate (log intensity, higher = more binding, comparable within an allelic series). For the same sequence, the binding signal is 13.5 upbm affinity estimate (log intensity, higher = more binding, comparable within an allelic series) with HOXA2 [10]; 14 upbm affinity estimate (log intensity, higher = more binding, comparable within an allelic series) with MSX2 [11]; 11.2 upbm affinity estimate (log intensity, higher = more binding, comparable within an allelic series) with PROP1 [12]; 11.5 upbm affinity estimate (log intensity, higher = more binding, comparable within an allelic series) with PROP1 [13]; 13 upbm affinity estimate (log intensity, higher = more binding, comparable within an allelic series) with VAX1 [14]; 7.41 upbm affinity estimate (log intensity, higher = more binding, comparable within an allelic series) in the experiment with PROP1 [15]. The binding signal was 13.6 upbm affinity estimate (log intensity, higher = more binding, comparable within an allelic series) with MSX2 [16]; 7.52 upbm affinity estimate (log intensity, higher = more binding, comparable within an allelic series) in the experiment with HESX1 [5]; 10.7 upbm affinity estimate (log intensity, higher = more binding, comparable within an allelic series) with HOXA2 [17]; 12.6 upbm affinity estimate (log intensity, higher = more binding, comparable within an allelic series) with HOXA2 [18]; 12.8 upbm affinity estimate (log intensity, higher = more binding, comparable within an allelic series) with VAX1 [19]; 11.8 upbm affinity estimate (log intensity, higher = more binding, comparable within an allelic series) with HOXB6.

Turning to ACCCGGGC, the binding signal with SHOX [6] is 7.11 upbm affinity estimate (log intensity, higher = more binding, comparable within an allelic series); with SHOX [9] it was 7.15 upbm affinity estimate (log intensity, higher = more binding, comparable within an allelic series).

With CCGGAGCC, in the experiment with HOXB6, the binding signal was 8.93 upbm affinity estimate (log intensity, higher = more binding, comparable within an allelic series).

Consider GCACTTAA, for which the binding signal with HOXA2 [7] is 10.2 upbm affinity estimate (log intensity, higher = more binding, comparable within an allelic series); with HOXA2 [10], 12.3 upbm affinity estimate (log intensity, higher = more binding, comparable within an allelic series); in the experiment with HOXA2 [17] it was 10.8 upbm affinity estimate (log intensity, higher = more binding, comparable within an allelic series); with HOXA2 [18], 10.4 upbm affinity estimate (log intensity, higher = more binding, comparable within an allelic series); with HOXB6, 10.9 upbm affinity estimate (log intensity, higher = more binding, comparable within an allelic series).

Regarding ACCAGCTG, the binding signal in the experiment with SHOX [6] is 7.08 upbm affinity estimate (log intensity, higher = more binding, comparable within an allelic series); with SHOX [9], 7.03 upbm affinity estimate (log intensity, higher = more binding, comparable within an allelic series).

With CTGGCCAG, the binding signal is 9.71 upbm affinity estimate (log intensity, higher = more binding, comparable within an allelic series) in the experiment with MSX2 [8]; 9.79 upbm affinity estimate (log intensity, higher = more binding, comparable within an allelic series) in the experiment with MSX2 [11]; 9.83 upbm affinity estimate (log intensity, higher = more binding, comparable within an allelic series) with MSX2 [16].

For the sequence CATGCGCC, the binding signal with HOXB9 [1] was 8.56 upbm affinity estimate (log intensity, higher = more binding, comparable within an allelic series); in the experiment with HOXB9 [2], 8.56 upbm affinity estimate (log intensity, higher = more binding, comparable within an allelic series).

Regarding CCGGTGGC, the binding signal was 9.47 upbm affinity estimate (log intensity, higher = more binding, comparable within an allelic series) in the experiment with MSX2 [8]; 9.56 upbm affinity estimate (log intensity, higher = more binding, comparable within an allelic series) in the experiment with MSX2 [11]; 7.31 upbm affinity estimate (log intensity, higher = more binding, comparable within an allelic series) with VAX1 [14]; 9.58 upbm affinity estimate (log intensity, higher = more binding, comparable within an allelic series) in the experiment with MSX2 [16]; 7.27 upbm affinity estimate (log intensity, higher = more binding, comparable within an allelic series) with VAX1 [19].

On to ATAATGGG, for which the binding signal with HOXB6 was 11.8 upbm affinity estimate (log intensity, higher = more binding, comparable within an allelic series).

On to GCGACGCC, for which the binding signal in the experiment with HOXA2 [7] is 7.22 upbm affinity estimate (log intensity, higher = more binding, comparable within an allelic series); in the experiment with HOXA2 [10], 10.4 upbm affinity estimate (log intensity, higher = more binding, comparable within an allelic series); with VAX1 [14] it was 7.12 upbm affinity estimate (log intensity, higher = more binding, comparable within an allelic series); with HOXA2 [17], 10.6 upbm affinity estimate (log intensity, higher = more binding, comparable within an allelic series); with HOXA2 [18], 7.31 upbm affinity estimate (log intensity, higher = more binding, comparable within an allelic series); with VAX1 [19], 7.22 upbm affinity estimate (log intensity, higher = more binding, comparable within an allelic series).

With CGTGCACG, the binding signal with HOXB9 [1] is 8.75 upbm affinity estimate (log intensity, higher = more binding, comparable within an allelic series); with HOXB9 [2], 8.57 upbm affinity estimate (log intensity, higher = more binding, comparable within an allelic series).

Regarding CCAGCCAG, the binding signal with HOXB9 [1] is 8.34 upbm affinity estimate (log intensity, higher = more binding, comparable within an allelic series); with HOXB9 [2], 8.39 upbm affinity estimate (log intensity, higher = more binding, comparable within an allelic series).

CACGGGCC: the binding signal was 6.97 upbm affinity estimate (log intensity, higher = more binding, comparable within an allelic series) with HOXA2 [7]; 9.44 upbm affinity estimate (log intensity, higher = more binding, comparable within an allelic series) in the experiment with MSX2 [8]; 10.1 upbm affinity estimate (log intensity, higher = more binding, comparable within an allelic series) in the experiment with HOXA2 [10]; 9.39 upbm affinity estimate (log intensity, higher = more binding, comparable within an allelic series) with MSX2 [11]; 9.46 upbm affinity estimate (log intensity, higher = more binding, comparable within an allelic series) with MSX2 [16]; 10.3 upbm affinity estimate (log intensity, higher = more binding, comparable within an allelic series) with HOXA2 [17]. Also, the binding signal with HOXA2 [18] was 6.84 upbm affinity estimate (log intensity, higher = more binding, comparable within an allelic series).
